# Experimental data taken from PubChem BioAssay (Tox21).
# A number with no mark means an inactive call. Results filed as inconclusive are left out. Entries that show only a call come without a potency. The source made the active and inactive calls. Unless noted, calls follow the shape of the dose curve; as a rule, active = well fitted curve in the direction sought with a large enough effect in the repeat runs; inconclusive = weak or mixed curves; inactive = no such curve, though single readings can be large; an effect the other way counts as inactive or inconclusive.
# Tests used:
# [1] = qHTS assay to identify small molecule antagonists of the estrogen receptor alpha (ER-alpha) signaling pathway using the BG1 cell line in the presence of 0.1 nM 17-beta-estradiol - cell viability counter screen (AID 1259241); also: nearly all actives have a fitted effect of over 40% in size; also: potency is read from the fitted curve at half-maximal effect
# Outline: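 Cytotoxicity counter-screen: live-cell protease activity measured by fluorescence (30 min reagent step) in the same wells. Cells were VM7Luc4E2 with endogenous ER-alpha and ERE-driven luciferase, treated 22 hr at 37C alongside 0.1 nM 17beta-estradiol final.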
# [2] = qHTS assay to identify small molecule antagonists of the androgen receptor (AR) signaling pathway using the MDA cell line in the presence of 0.5 nM R1881 - cell viability counter screen (AID 1259242); also: nearly all actives have a fitted effect of over 45% in size; also: potency is read from the fitted curve at half-maximal effect
# Outline: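 Counter screen for cytotoxicity run in the same wells as the AR antagonist reporter screen: MDA-kb2 cells were treated 16 hr with test compounds and 0.5 nM R1881, then live-cell protease activity was measured by fluorescence.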
# [3] = target: Androgen receptor (Homo sapiens) (UniProt P10275); experiment: qHTS assay to identify small molecule antagonists of the androgen receptor (AR) signaling pathway using the MDA cell line in the presence of 0.5 nM R1881 (AID 1259243); also: nearly all actives have a fitted effect of over 50% in size; also: potency is read from the fitted curve at half-maximal effect
# Outline: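 Luciferase luminescence is the read-out: compounds are tested for suppressing 0.5 nM R1881-driven MMTV reporter activity in MDA-kb2 cells after 16 hr at 37C.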
# [4] = target: Estrogen receptor (Homo sapiens) (UniProt P03372); experiment: qHTS assay to identify small molecule antagonists of the estrogen receptor alpha (ER-alpha) signaling pathway using the BG1 cell line in the presence of 0.1 nM 17-beta-estradiol (AID 1259244); also: nearly all actives have a fitted effect of over 50% in size; also: potency is read from the fitted curve at half-maximal effect
# Outline: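 Cells: VM7Luc4E2, endogenous ER-alpha, 4x ERE-luc stable. Pre-culture 5 d, phenol red-free, charcoal-stripped FBS. Plated 24 h, compound + E2 0.1 nM final, 22 h 37C/5% CO2. Readout ONE-Glo luminescence.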
# [5] = qHTS assay to identify small molecule phospholipidosis (PLD) inducers (AID 1259344; active = well fitted curve in the direction sought with a large enough effect; an effect the other way counts as inactive or inconclusive)
# Outline: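 Quantitative HTS in HepG2: compound plus LipidTOX Red dye for 24 h, paraformaldehyde fixation with Hoechst 33342, widefield high-content imaging; amiodarone as positive and DMSO as negative control.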
# [6] = qHTS assay to identify small molecule HDAC inhibitors (AID 1259364); also: top concentration of the series differs between compounds; nearly all actives have a fitted effect of over 45% in size
# Outline: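 Luminescence from a cell-permeant luminogenic class I/II HDAC substrate reports endogenous deacetylase activity in intact HCT-116 cells treated with compounds for 2 h.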
# [7] = qHTS assay to identify small molecule HDAC inhibitors - cell viability counter screen (AID 1259365); also: nearly all actives have a fitted effect of over 50% in size; also: potency is read from the fitted curve at half-maximal effect
# Outline: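 CellTiter-Glo luminescence (30 min, room temperature) reported viability after a 2 h compound exposure at 37 C. Cells: wild-type HCT-116, 1,500 per well, seeded the night before.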
# [8] = qHTS assay to identify small molecule agonists of the sonic hedgehog signaling (Shh) pathway - cell viability counter screen (AID 1259366); also: nearly all actives have a fitted effect of over 50% in size; also: potency is read from the fitted curve at half-maximal effect
# Outline: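 Cytotoxicity counter screen: CellTiter-Fluor reagent added after 23 h compound exposure, then 1 h at 37C and fluorescence read. Cells were 3T3 Gli1-Luc, seeded 2,000 per well and dosed 4 h post-plating.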
# [9] = qHTS assay to identify small molecule antagonists of the sonic hedgehog signaling (Shh) pathway - cell viability counter screen (AID 1259367); also: nearly all actives have a fitted effect of over 55% in size; also: potency is read from the fitted curve at half-maximal effect
# Outline: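 Seed 3T3 Gli1-Luc cells at 2,000 per well; incubate 4 hr; add compound in DMSO, then conditioned medium; incubate at 37C with 5% CO2; add CellTiter-Fluor after 23 hr; read fluorescence 1 hr later.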
# [10] = qHTS assay to identify small molecule agonists of the sonic hedgehog signaling (Shh) pathway (AID 1259368; calls by dose curve;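 also: NIH/3T3-derived 3T3Gli1-Luc cells carrying a stable Gli1-driven firefly luciferase reporter; series mostly up to about 92 µM; nearly all actives have a fitted effect of over 15% in size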)
# Outline: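 3T3Gli1-Luc (NIH/3T3 clone, stable Gli1-Luc); 4 hr pre-incubation, then cpd in DMSO 24 hr, 37 C/5% CO2; luciferase reagent 30 min RT; luminescence.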
# [11] = target: Estrogen receptor beta (Homo sapiens) (UniProt Q92731); experiment: qHTS assay to identify small molecule agonists of the estrogen receptor beta (ER-beta) signaling pathway (AID 1259377; active = well fitted activation curve with a large enough effect in the signal ratio in the repeat runs, not every such curve was filed as active; the % refers to the signal ratio)
# Outline: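 Ratiometric beta-lactamase FRET read-out came after 2 h substrate loading at room temperature. It followed 16 h compound treatment at 37C of GripTite HEK293T cells carrying a UAS-bla reporter, plated in 2% charcoal-stripped FBS medium.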
# [12] = target: Estrogen receptor beta (Homo sapiens) (UniProt Q92731); experiment: qHTS assay to identify small molecule antagonists of the estrogen receptor beta (ER-beta) signaling pathway (AID 1259378; active = well fitted inhibition curve with a large enough effect in the signal ratio in the repeat runs, not every such curve was filed as active; the % refers to the signal ratio; also: potency is read from the fitted curve at half-maximal effect)
# Outline: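 ER-beta-UAS-bla HEK293T cells in 2% charcoal-stripped FBS medium treated with compound plus 1nM final 17-beta-estradiol for 16 hr at 37C. Beta-lactamase reporter read by FRET substrate fluorescence after 2 hours at room temperature.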
# [13] = qHTS assay to identify small molecule agonists of the androgen receptor (AR) signaling pathway in the presence of an antagonist - cell viability counter screen (AID 1259379); also: nearly all actives have a fitted effect of over 25% in size; also: potency is read from the fitted curve at half-maximal effect
# Outline: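 Cells: MDA-kb2 (MMTV-luc, AR and GR elements), 3,000/well, 5 hr settle. Added: nilutamide 3.0uM final, then compounds (15 conc.). Incubation: 16 hr, 37C, no CO2. Read-out: CellTiter-Fluor, 1 hr, fluorescence.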
# [14] = qHTS assay to identify small molecule agonists of the estrogen receptor beta (ER-beta) signaling pathway - cell viability counter screen (AID 1259380); also: nearly all actives have a fitted effect of over 30% in size; also: potency is read from the fitted curve at half-maximal effect
# Outline: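 HEK293T ER-beta-UAS-bla; 2% CS-FBS; 6 hr pre-plate, 16 hr cpd at 37C/5% CO2; LiveBLAzer read first, then CellTiter-Glo 30 min RT, luminescence.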
# [15] = target: Androgen receptor (Homo sapiens) (UniProt P10275); experiment: qHTS assay to identify small molecule agonists of the androgen receptor (AR) signaling pathway in the presence of an antagonist (AID 1259381; calls by dose curve; also: nearly all actives have a fitted effect of over 15% in size)
# Outline: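 MDA-kb2 cells, 3,000/well, rested 5hr at 37C/0% CO2 → nilutamide 3.0uM final or buffer → compounds, 15 conc. → 16hr at 37C → ONE-Glo, 30min RT → luminescence.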
# [16] = qHTS assay to identify small molecule antagonists of the estrogen receptor beta (ER-beta) signaling pathway - cell viability counter screen (AID 1259382); also: nearly all actives have a fitted effect of over 55% in size; also: potency is read from the fitted curve at half-maximal effect
# Outline: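 Cells: ER-beta-UAS-bla HEK293T, 2,000/well, 2% CS-FBS, 6 hr settle. Cpd + E2 (1nM final), 16 hr, 37C/5% CO2. Bla FRET substrate 2 hr RT, then CellTiter-Glo 30 min RT, luminescence.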
# [17] = target: Estrogen receptor (Homo sapiens) (UniProt P03372); experiment: qHTS assay to identify small molecule agonists of the estrogen receptor alpha (ER-alpha) signaling pathway in the presence of an antagonist (AID 1259383; calls by dose curve; also: top concentration of the series differs between compounds; nearly all actives have a fitted effect of over 15% in size)
# Outline: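 VM7Luc4E2, endog. ER-alpha + 4×ERE-luc; charcoal-stripped FBS, phenol red-free, 5 d; 24hr plating; +10.0nM ICI-182,780 (final); cpds 15 conc, 22hr, 37C/5% CO2; ONE-Glo luminescence.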
# [18] = qHTS assay to identify small molecule agonists or antagonists of the thyroid stimulating hormone receptor (TSHR) signaling pathway - wild type cell line counter screen (AID 1259384; calls by dose curve)
# Outline: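 Wild-type Hek293 cells, 800/well, 18 h at 37C, then compound with Ro20-1724 for 30 min RT. cAMP by HTRF (cAMP-d2/anti-cAMP cryptate), 1 h RT, fluorescence read. 15 concentrations, triplicates.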
# [19] = qHTS assay to identify small molecule antagonists of the sonic hedgehog signaling (Shh) pathway (AID 1259369; calls by dose curve; also: nearly all actives have a fitted effect of over 45% in size; also: potency is read from the fitted curve at half-maximal effect)
# Outline: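 3T3Gli1-Luc, conditioned-medium-stimulated, 24hr cpd, 37C/5% CO2; Gli1-driven firefly Luc luminescence after 30min RT with luciferase reagent. Cells plated 4hr before cpd.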
# [20] = target: Thyrotropin receptor (Homo sapiens) (UniProt P16473); experiment: qHTS assay to identify small molecule antagonists of the thyroid stimulating hormone receptor (TSHR) signaling pathway (AID 1259385; calls by dose curve; also: nearly all actives have a fitted effect of over 20% in size; also: potency is read from the fitted curve at half-maximal effect)
# Outline: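 TSHR-HEK293 cells (800/well) plated 18 h, then compounds with Ro20-1724 and TSH at 1.5 ng/mL final, 30 min at room temperature. cAMP quantified by HTRF (cAMP-d2/anti-cAMP-cryptate, 1 h); 15 concentrations in triplicate.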
# Sequence of Thyrotropin receptor (Homo sapiens) (P16473 whole entry, looked up): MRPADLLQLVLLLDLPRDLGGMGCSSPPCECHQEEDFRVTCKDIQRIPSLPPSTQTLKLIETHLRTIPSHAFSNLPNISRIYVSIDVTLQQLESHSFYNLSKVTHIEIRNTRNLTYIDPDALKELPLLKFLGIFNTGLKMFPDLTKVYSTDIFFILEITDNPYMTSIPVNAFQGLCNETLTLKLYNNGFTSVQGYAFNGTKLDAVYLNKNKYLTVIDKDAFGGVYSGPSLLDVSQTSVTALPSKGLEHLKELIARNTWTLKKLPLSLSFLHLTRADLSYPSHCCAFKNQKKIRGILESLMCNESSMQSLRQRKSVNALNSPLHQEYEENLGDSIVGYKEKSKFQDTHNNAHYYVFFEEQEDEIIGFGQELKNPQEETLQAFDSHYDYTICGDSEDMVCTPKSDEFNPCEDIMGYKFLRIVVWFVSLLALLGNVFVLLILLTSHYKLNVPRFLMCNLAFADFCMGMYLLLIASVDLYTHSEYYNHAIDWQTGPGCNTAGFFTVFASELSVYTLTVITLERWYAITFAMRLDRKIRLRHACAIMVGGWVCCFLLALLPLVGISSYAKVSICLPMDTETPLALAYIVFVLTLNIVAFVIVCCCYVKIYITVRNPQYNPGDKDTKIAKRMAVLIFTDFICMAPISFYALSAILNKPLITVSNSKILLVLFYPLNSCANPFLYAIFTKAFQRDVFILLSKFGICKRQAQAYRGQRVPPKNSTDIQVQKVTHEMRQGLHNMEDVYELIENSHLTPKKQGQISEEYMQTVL
# Sequence of Androgen receptor (Homo sapiens) (P10275 whole entry, looked up): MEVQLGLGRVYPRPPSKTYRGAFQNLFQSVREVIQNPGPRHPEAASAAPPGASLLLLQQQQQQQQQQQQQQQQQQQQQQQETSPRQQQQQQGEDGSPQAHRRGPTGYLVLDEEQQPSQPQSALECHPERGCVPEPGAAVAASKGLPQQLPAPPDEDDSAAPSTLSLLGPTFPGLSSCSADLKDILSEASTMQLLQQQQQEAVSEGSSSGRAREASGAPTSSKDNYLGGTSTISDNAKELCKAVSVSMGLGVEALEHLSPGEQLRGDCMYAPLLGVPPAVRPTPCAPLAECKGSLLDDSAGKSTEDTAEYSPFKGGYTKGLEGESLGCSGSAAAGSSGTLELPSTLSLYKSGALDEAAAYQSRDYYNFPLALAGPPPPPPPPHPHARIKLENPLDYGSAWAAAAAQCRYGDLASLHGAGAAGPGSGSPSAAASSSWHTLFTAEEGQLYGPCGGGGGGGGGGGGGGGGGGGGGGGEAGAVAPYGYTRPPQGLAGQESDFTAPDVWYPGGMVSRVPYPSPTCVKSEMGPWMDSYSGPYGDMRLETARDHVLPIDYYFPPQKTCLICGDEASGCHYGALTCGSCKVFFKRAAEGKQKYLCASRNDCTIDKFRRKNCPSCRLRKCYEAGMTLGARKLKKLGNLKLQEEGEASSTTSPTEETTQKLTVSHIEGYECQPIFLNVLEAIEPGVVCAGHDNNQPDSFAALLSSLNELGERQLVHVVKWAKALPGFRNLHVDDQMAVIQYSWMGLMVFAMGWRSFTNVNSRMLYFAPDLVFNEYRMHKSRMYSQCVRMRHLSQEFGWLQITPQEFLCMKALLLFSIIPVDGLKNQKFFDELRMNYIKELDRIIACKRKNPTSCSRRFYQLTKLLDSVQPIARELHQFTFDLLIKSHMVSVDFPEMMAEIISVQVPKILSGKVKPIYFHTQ
# Sequence of Estrogen receptor (Homo sapiens) (P03372 whole entry, looked up): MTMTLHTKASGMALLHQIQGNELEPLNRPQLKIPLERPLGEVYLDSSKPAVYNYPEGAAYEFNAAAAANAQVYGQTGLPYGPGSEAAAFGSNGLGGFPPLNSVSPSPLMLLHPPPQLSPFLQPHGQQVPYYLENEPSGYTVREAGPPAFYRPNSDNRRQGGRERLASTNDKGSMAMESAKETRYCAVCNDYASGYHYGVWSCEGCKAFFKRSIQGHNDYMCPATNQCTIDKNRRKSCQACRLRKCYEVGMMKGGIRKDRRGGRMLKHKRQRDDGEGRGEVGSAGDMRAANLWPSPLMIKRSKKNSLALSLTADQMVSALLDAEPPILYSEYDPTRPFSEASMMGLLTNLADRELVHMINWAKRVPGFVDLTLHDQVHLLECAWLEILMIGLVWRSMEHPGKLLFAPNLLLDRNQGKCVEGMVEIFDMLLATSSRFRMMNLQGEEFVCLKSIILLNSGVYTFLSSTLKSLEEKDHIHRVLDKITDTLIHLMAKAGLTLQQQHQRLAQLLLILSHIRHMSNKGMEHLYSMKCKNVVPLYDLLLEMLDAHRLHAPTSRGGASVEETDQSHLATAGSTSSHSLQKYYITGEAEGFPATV
# Sequence of Estrogen receptor beta (Homo sapiens) (Q92731 whole entry, looked up): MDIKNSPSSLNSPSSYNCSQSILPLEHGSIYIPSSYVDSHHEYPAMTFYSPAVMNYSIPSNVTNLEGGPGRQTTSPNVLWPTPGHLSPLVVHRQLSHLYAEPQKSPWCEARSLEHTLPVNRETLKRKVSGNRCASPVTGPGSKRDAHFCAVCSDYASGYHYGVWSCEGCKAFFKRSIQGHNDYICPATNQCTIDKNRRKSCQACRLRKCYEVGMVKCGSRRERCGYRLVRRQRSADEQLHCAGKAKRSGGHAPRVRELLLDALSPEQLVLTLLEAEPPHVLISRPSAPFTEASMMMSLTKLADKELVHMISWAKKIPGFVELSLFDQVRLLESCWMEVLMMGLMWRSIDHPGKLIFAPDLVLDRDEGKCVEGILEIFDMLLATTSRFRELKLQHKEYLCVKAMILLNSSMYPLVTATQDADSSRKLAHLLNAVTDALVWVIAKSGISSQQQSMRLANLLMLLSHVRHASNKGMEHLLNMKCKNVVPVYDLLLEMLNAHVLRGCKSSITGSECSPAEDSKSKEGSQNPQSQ
structure (smiles),measurement,setting,value
CC(C)C(C)(C)C(C)(C)C(C)(C)S,Potency,[1],inactive
same,Potency,[2],inactive
same,Potency,[3],inactive
same,Potency,[4],inactive
same,Potency,[5],inactive
same,Potency,[6],inactive
same,Potency,[7],inactive
same,Potency,[8],inactive
same,Potency,[9],inactive
same,Potency,[10],inactive
same,Potency,[11],inactive
same,Potency,[12],inactive
same,Potency,[13],inactive
same,Potency,[14],inactive
same,Potency,[15],inactive
same,Potency,[16],inactive
same,Potency,[17],inactive
same,outcome,[18],inactive
Cc1nc(-c2ccc3c(c2)CCN(CCC2CCC(NC(=O)/C=C/c4ccc(F)cc4)CC2)CC3)no1 (stereo unspecified),Potency,[1],inactive
same,Potency,[2],inactive
same,Potency,[3],inactive
same,Potency,[4],inactive
same,Potency,[6],inactive
same,Potency,[7],inactive
same,Potency,[8],inactive
same,Potency,[9],inactive
same,Potency,[10],inactive
same,Potency,[19],inactive
same,Potency,[13],inactive
same,Potency,[14],inactive
same,Potency,[15],inactive
same,Potency,[16],inactive
same,Potency,[17],inactive
same,outcome,[18],inactive
same,Potency,[20],inactive
Cc1cc(CCN2CCN(c3nsc4ccccc34)CC2)cc2c1NC(=O)CC2(C)C,Potency,[1],34.4 µM (active)
same,Potency,[2],27.3 µM (active)
same,Potency,[3],8.63 µM (active)
same,Potency,[4],13.7 µM (active)
same,Potency,[7],inactive
same,Potency,[8],21.7 µM (active)
same,Potency,[9],19.3 µM (active)
same,Potency,[10],inactive
same,Potency,[19],1.37 µM (active)
same,Potency,[13],30.6 µM (active)
same,Potency,[14],21.7 µM (active)
same,Potency,[15],inactive
same,Potency,[16],19.3 µM (active)
same,outcome,[18],inactive
CCCCCCCCCCCCCC[P+](CCCC)(CCCC)CCCC (tested in a mixture with another compound),Potency,[1],inactive
same,Potency,[2],19.4 µM (active)
same,Potency,[3],1.94 µM (active)
same,Potency,[4],1.73 µM (active)
same,Potency,[6],inactive
same,Potency,[8],27.5 µM (active)
same,Potency,[10],inactive
same,Potency,[19],0.138 µM (active)
same,Potency,[13],7.74 µM (active)
same,Potency,[14],19.4 µM (active)
same,Potency,[15],inactive
same,Potency,[17],inactive
same,outcome,[18],inactive
same,Potency,[20],69 µM (active)
CC(C)(C)C(=O)OCOC(=O)C1N2C(=O)CC2S(=O)(=O)C1(C)C (stereo unspecified),Potency,[1],inactive
same,Potency,[2],inactive
same,Potency,[3],inactive
same,Potency,[4],inactive
same,PLD induction,[5],3.21% [at 0.0123 µM]
same,Potency,[6],inactive
same,Potency,[7],inactive
same,Potency,[8],inactive
same,Potency,[9],inactive
same,Potency,[10],inactive
same,Potency,[19],inactive
same,Potency,[12],10.6 µM (active)
same,Potency,[13],inactive
same,Potency,[15],inactive
same,Potency,[16],inactive
same,Potency,[17],inactive
same,outcome,[18],inactive
same,Potency,[20],inactive
CCCCCCCCCCn1cc[n+](CCCCCCCCCC)c1C,Potency,[1],68.7 µM (active)
same,Potency,[2],30.7 µM (active)
same,Potency,[3],2.17 µM (active)
same,Potency,[4],3.86 µM (active)
same,Potency,[6],inactive
same,Potency,[7],61.2 µM (active)
same,Potency,[8],27.3 µM (active)
same,Potency,[9],30.7 µM (active)
same,Potency,[10],inactive
same,Potency,[19],0.077 µM (active)
same,Potency,[13],24.4 µM (active)
same,Potency,[14],30.7 µM (active)
same,Potency,[15],inactive
same,Potency,[16],27.3 µM (active)
same,Potency,[17],inactive
same,outcome,[18],inactive
same,Potency,[20],54.5 µM (active)
Nc1cc(C(F)(F)F)ccc1S,Potency,[1],inactive
same,Potency,[2],inactive
same,Potency,[3],inactive
same,Potency,[4],inactive
same,Potency,[6],inactive
same,Potency,[7],inactive
same,Potency,[10],inactive
same,Potency,[19],13.3 µM (active)
same,Potency,[11],inactive
same,Potency,[13],inactive
same,Potency,[14],21.1 µM (active)
same,Potency,[15],inactive
same,Potency,[17],inactive
